Among the data in PubChem BioAssay (NCI) are growth values, retold here.

Test systems include HT29 colon; SNB-75 CNS; SNB-19 CNS; U251 CNS; PC-3 prostate; SK-MEL-5 melanoma; UACC-62 melanoma; LOX IMVI melanoma; SK-MEL-28 melanoma.
What all share (assay): NCI-60 one-dose screen, 48 h (100 = growth as untreated, 0 = no growth, -100 = all killed)
Settings in all cases: 10 µM unless noted

Compounds without any hit were thinned out: in the full panel of roughly 83,000, 20% have a hit.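 Values shown are percent growth following 48 h exposure of cells in 96-well plates to a single concentration of compound; below 10 was considered active.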 Values without a mark were called inactive. Calls of active or inactive are those of the source.

`CCOC(=O)c1cnn(-c2nc(-c3ccc(F)cc3)c(C#N)c(N3CCOCC3)n2)c1N`: the growth is 92% in the assay with HT29 colon; 82.2% in the assay with SNB-75 CNS; 95.1% in the assay with SNB-19 CNS; 95.3% in the assay on U251 CNS; 95.1% with PC-3 prostate; 96.6% in the assay with SK-MEL-5 melanoma. In addition, the growth in the assay with UACC-62 melanoma was 90.8%; in the assay with LOX IMVI melanoma, 106%; with SK-MEL-28 melanoma, 111%.
For the compound `Cc1cnc(SCc2ccc(Cl)cc2Cl)nc1Nc1ccc(Cl)c(Cl)c1`, the growth in the assay with HT29 colon is 85.1%; in the assay on SNB-75 CNS it was 85.4%; in the assay with SNB-19 CNS, 96.7%; with U251 CNS, 93.9%; in the assay with PC-3 prostate, 71.6%; in the assay with SK-MEL-5 melanoma, 93.4%. Further, the growth is 53.4% in the assay on UACC-62 melanoma, 81.2% in the assay with LOX IMVI melanoma and 111% with SK-MEL-28 melanoma.
In the case of `CC1CCN(CCCCCOc2ccc3oc4ccccc4c(=O)c3c2)CC1`, the growth is 10.8% in the assay with HT29 colon; 84.7% in the assay on SNB-75 CNS; 87.5% with SNB-19 CNS; 67.5% with U251 CNS; 80.8% with PC-3 prostate; -12.2% (active) with SK-MEL-5 melanoma. For the same compound, the values for the growth in the assay on UACC-62 melanoma, with LOX IMVI melanoma and with SK-MEL-28 melanoma were 14.3%, 53.3% and 87.7%, respectively.
For `COc1ccc(-c2cc(-c3nnc(SCC(=O)Nc4ccc(/C(C)=N\O)cc4)n3-c3ccccc3)c3cc(OC)ccc3n2)cc1`, the growth in the assay with HT29 colon is 79.8%; in the assay with SNB-75 CNS it was 80.3%; with SNB-19 CNS, 77.9%; with U251 CNS, 78.1%; in the assay on PC-3 prostate, 61.1%; in the assay with SK-MEL-5 melanoma, 83.8%. Besides, the figures for the growth in the assay with UACC-62 melanoma, in the assay with LOX IMVI melanoma and in the assay on SK-MEL-28 melanoma were 49%, -36.4% (active) and 95.4%, respectively.
For the compound `CCOC(=O)C1=C(C)n2nc(CC#N)c(C#N)c2NC1c1ccc(Cl)cc1` (stereo unspecified), the growth with HT29 colon is 111%; in the assay with SNB-75 CNS, 86.1%; in the assay on SNB-19 CNS, 106%; in the assay on U251 CNS, 107%; in the assay with PC-3 prostate it was 91.3%; in the assay on SK-MEL-5 melanoma, 98.3%. Besides, the results for the growth with LOX IMVI melanoma and in the assay on SK-MEL-28 melanoma were 94.7% and 101%, respectively.
With `C=C1C(=O)O[C@H]2[C@H]1CC/C(COC(=O)Nc1nc3ccccc3[nH]1)=C\CC[C@@]1(C)O[C@@H]21`, the growth with HT29 colon is 42.2%; in the assay with SNB-75 CNS, 75.7%; in the assay on SNB-19 CNS it was 91.1%; in the assay with U251 CNS it was 90.2%; with PC-3 prostate, 67.5%; in the assay on SK-MEL-5 melanoma it was 83.7%. For the same compound, the figures for the growth in the assay on UACC-62 melanoma, in the assay on LOX IMVI melanoma and in the assay with SK-MEL-28 melanoma were 53.9%, 69.6% and 61.4%, respectively.
For the compound `O=C(C[n+]1cccc2cc(Cl)ccc21)c1ccc2c(c1)CCCC2`, the growth is 5.56% (active) with HT29 colon; 19.8% in the assay with SNB-75 CNS; 23.2% in the assay with SNB-19 CNS; -28.9% (active) in the assay on U251 CNS; 16.1% in the assay on PC-3 prostate; -29% (active) in the assay with SK-MEL-5 melanoma. Also, the growth is 17.3% in the assay with UACC-62 melanoma, 11.9% in the assay on LOX IMVI melanoma and 19.8% in the assay on SK-MEL-28 melanoma.
For the compound `O=C1NC(c2ccc(F)cc2)N=C2C(c3ccccc3)=NOC12` (stereo unspecified), the growth is 98.7% with HT29 colon; 101% in the assay with SNB-75 CNS; 103% with SNB-19 CNS; 101% in the assay with U251 CNS; 104% in the assay with PC-3 prostate; 105% in the assay on SK-MEL-5 melanoma. Further, the growth in the assay on UACC-62 melanoma is 102%; in the assay on LOX IMVI melanoma, 108%; in the assay with SK-MEL-28 melanoma, 115%.
